Reference: PubChem BioAssay AID1159580 (chemical genetic matrix, 2015)
Several values for one entry are separate records, joined by “and”; a condition that tells them apart may be missing. Equal entries are not always repeated. Screen size: about 5,500 compounds; about 2,000 (36%) were called active. About 18% were inconclusive and are not listed. Rule as the data show it: active = normalized growth mostly below about 0.91 (no sharp cut-off); inconclusive = no clear call, values can overlap the other calls; inactive = mostly above about 0.92. This is one part of the list.

Experiment: chemical genetic growth profiling, strain panel (AID 1159580);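 also: tested at 20 µM; growth read once vehicle control cultures reached saturation at 30 °C; 1 = growth at the plate median or of vehicle wells; lower values mean less growth of the strain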
Settings: S. cerevisiae deletion strains, growth OD

Measured: normalized growth

CCOC([O-])=Nc1c[n+](N2CCOCC2)no1
inactive: locus YAL013W, strain DEP1, active compounds read low 1.01 | locus YAL021C, strain ccr4, active compounds read low 0.994 | locus YAL026C, strain drs2, active compounds read low 0.999 | locus YAL030W, strain snc1, active compounds read low 0.991 | locus YBL061C, strain skt5, active compounds read low 0.997 | locus YBR009C, strain hhf1, active compounds read low 0.997 | locus YBR021W, strain FUR4, active compounds read low 1.03 | locus YBR023C, strain chs3, active compounds read low 0.986 | locus YBR171W, strain sec66, active compounds read low 1 | locus YBR229C, strain ROT2, active compounds read low 1.01 | locus YBR231C, strain swc5, active compounds read low 0.997 | locus YBR279W, strain paf1, active compounds read low 1.01 | locus YCL011C, strain gbp2, active compounds read low 0.996 | locus YCL016C, strain dcc1, active compounds read low 0.978 | locus YCL029C, strain bik1, active compounds read low 0.991 | locus YCL061C, strain MRC1, active compounds read low 0.998 | locus YCL069W, strain vba3, active compounds read low 0.996 | locus YCR088W, strain abp1, active compounds read low 0.999 | locus YDL005C, strain med2, active compounds read low 0.993 | locus YDL035C, strain GPR1, active compounds read low 1.03 | locus YDL040C, strain nat1, active compounds read low 1 | locus YDL074C, strain BRE1, active compounds read low 1.04 | locus YDL101C, strain DUN1, active compounds read low 1.02 | locus YDL134C, strain PPH21, active compounds read low 1.01 | locus YDL185W, strain tfp1, active compounds read low 0.984 | locus YDL192W, strain arf1, active compounds read low 0.998 | locus YDR001C, strain nth1, active compounds read low 0.993 | locus YDR069C, strain doa4, active compounds read low 1 | locus YDR101C, strain arx1, active compounds read low 0.972 | locus YDR137W, strain rgp1, active compounds read low 1.01 | locus YDR150W, strain NUM1, active compounds read low 1.02 | locus YDR159W, strain sac3, active compounds read low 0.993 | locus YDR162C, strain NBP2, active compounds read low 1.01 | locus YDR195W, strain ref2 1 | locus YDR297W, strain sur2, active compounds read low 1 | locus YDR318W, strain mcm21, active compounds read low 0.99 | locus YDR334W, strain swr1, active compounds read low 0.984 | locus YDR335W, strain msn5, active compounds read low 0.991 | locus YDR388W, active compounds read low 0.997 | locus YDR392W, strain spt3, active compounds read low 0.927 | locus YDR502C, strain sam2, active compounds read low 0.988 | locus YEL003W, strain gim4, active compounds read low 1 | locus YEL037C, strain rad23, active compounds read low 0.993 | locus YEL061C, strain CIN8 (second series), active compounds read low 1 | locus YEL061C, strain CIN8, active compounds read low 1.01 | locus YER015W, strain faa2, active compounds read low 0.979 | locus YER016W, strain bim1, active compounds read low 1.01 | locus YER110C, active compounds read low 0.984 | locus YER111C, strain swi4, active compounds read low 0.979 | locus YER155C, strain BEM2 (second series), active compounds read low 0.984 | locus YER155C, strain BEM2, active compounds read low 1 | locus YER167W, strain BCK2, active compounds read low 1.01 | locus YFR010W, strain ubp6, active compounds read low 0.986 | locus YGL078C, strain dbp3, active compounds read low 0.987 | locus YGL086W, strain mad1, active compounds read low 1 | locus YGL167C, strain pmr1, active compounds read low 1 | locus YGL173C, strain kem1, active compounds read low 0.994 | locus YGL227W, strain vid30, active compounds read low 0.993 | locus YGL240W, strain doc1, active compounds read low 1.01 | locus YGL248W, strain PDE1, active compounds read low 1.01 | locus YGL253W, strain hxk2, active compounds read low 0.993 | locus YGR078C, strain PAC10, active compounds read low 1 | locus YGR135W, strain pre9, active compounds read low 0.986 | locus YGR229C, strain SMI1, active compounds read low 1.02 | locus YGR252W, strain gcn5, active compounds read low 1.01 | locus YHR013C, strain ard1, active compounds read low 0.985 | locus YHR027C, strain rpn1, active compounds read low 0.987 | locus YHR030C, strain SLT2, active compounds read low 1.01 and 1.02 | locus YHR079C, strain IRE1 (second series), active compounds read low 1 | locus YHR079C, strain IRE1, active compounds read low 1.03 | locus YHR094C, strain hxt1, active compounds read low 0.998 | locus YHR129C, strain ARP1, active compounds read low 1.01 | locus YHR142W, strain chs7, active compounds read low 0.992 | locus YHR200W, strain rpn10, active compounds read low 0.995 | locus YIL066C, strain RNR3, active compounds read low 1.01 | locus YIL073C, strain SPO22, active compounds read low 0.973 | locus YIL125W, strain kgd1, active compounds read low 1 | locus YIR030C, strain dcg1, active compounds read low 0.992 | locus YJL092W, strain hpr5, active compounds read low 0.992 | locus YJL095W, strain BCK1 (second series), active compounds read low 0.994 | locus YJL095W, strain BCK1, active compounds read low 1 and 1.03 | locus YJL115W, strain asf1, active compounds read low 0.982 | locus YJL129C, strain trk1, active compounds read low 0.997 | locus YJL134W, strain LCB3, active compounds read low 1.01 | locus YJL154C, strain vps35, active compounds read low 0.99 | locus YJL164C, strain tpk1, active compounds read low 0.989 | locus YJL166W, strain qcr8, active compounds read low 0.991 | locus YJL168C, strain set2, active compounds read low 1 | locus YJL187C, strain SWE1 (second series), active compounds read low 1.01 | locus YJL187C, strain SWE1, active compounds read low 1.01 | locus YJR043C, strain POL32, active compounds read low 0.989 | locus YJR066W, strain TOR1, active compounds read low 0.997
